Compound activity (PubChem BioAssay)
Sampled rows, rich in hits. Any-hit rate of the full collection: about 3.5%.
BoNT F protease: blocks Botulinum neurotoxin F light chain protease | Multiplex microsphere protease cleavage assay, flow cytometry | inhibition, % at 10 µM | hit rate 0.22% among 360,000; in the data active = inhibition above about 35%, passing the limit was not always enough; inconclusive = no clear call, values can overlap the other calls; also: plate controls were buffer without enzyme for full effect and enzyme alone for no effect
BoNT A protease: blocks Botulinum neurotoxin A light chain protease; inhibition, % at 10 µM; hit rate 0.17% among 360,000; multiplex microsphere protease substrate cleavage, flow cytometry; also: plate controls were buffer without enzyme for full effect and enzyme alone for no effect
Anthrax LF inh2: blocks Bacillus anthracis lethal factor protease; AID 588501; hit rate 0.12% among 360,000; multiplex microsphere protease cleavage assay, LF; inhibition, % at 10 µM; P15917; also: plate controls were buffer without enzyme for full effect and enzyme alone for no effect
Bead autofluor: counter-screen for toxin protease inhibitors: compound fluorescence; compound autofluorescence counterscreen, microsphere flow cytometry; active compounds read high; fluorescence intensity (no concentration beside the values); hit rate 3.1% among 360,000; AID 624483; in the data active = fluorescence intensity above about 16000; inconclusive = no clear call, values can overlap the other calls
Active calls of the source: *; ? = inconclusive; ! = a repeat was not active. Rule as the data show it, unless noted: active = inhibition above about 30%; inconclusive = no clear call, values can overlap the other calls; inactive = below that.

SMILES | BoNT F protease | BoNT A protease | Anthrax LF inh2 | Bead autofluor
C=CCn1c(SC(C)C(=O)NCc2ccc3c(c2)OCO3)nc2scc(-c3ccccc3)c2c1=O (stereo not drawn) | 1 | 1 | 1 | 16316*
Clc1cccc(N2CCNCC2)c1Cl | -3 | 1 | 0 | 19873*
CC(=O)N1c2ccc(S(=O)(=O)N3CCCC3C(=O)Nc3ccc(C)cc3)cc2CC1C (stereo not drawn) | -3 | 0 | 3 | 5365
O=C(Cn1c(C(=O)NCCCN2CCOCC2)cc2sccc21)c1ccccc1 | -2 | -3 | -2 | 24194*
Cc1ccc(OCCCC(=O)Nc2cc(Cl)ccc2-n2cncn2)cc1 | -5 | -6 | ? | ?
c1ccc(-n2ncc3c(N4CCN(c5ccccn5)CC4)nc(N4CCCCCC4)nc32)cc1 | 1 | 2 | -3 | 19448*
CCOC(=O)C1CCCN(Cc2cc(Br)ccc2OC)C1 (stereo not drawn) | 4 | 0 | 3 | 8933
CCS(CC)=NS(=O)(=O)c1ccc(NC(C)=O)cc1 | 37* | 2 | 1 | 4549
COc1ccc(COC(=O)c2sc3nc4n(c(=O)c3c2C)CCC4)cc1 | 0 | -2 | -2 | 6294
CC12CCC(=O)N1C(C(=O)Nc1nc(-c3ccccc3Cl)cs1)CS2 (stereo not drawn) | 4 | 2 | 3 | 5910
CCn1c(=O)cc(SCC(=O)NCCCN2CCN(c3ccc(F)cc3)CC2)c2ccccc21 | 1 | 2 | 0 | 20024*
COc1ccc(-c2nnn(CC(=O)N(Cc3ccccc3Cl)C(C(=O)NCC3CCCO3)c3ccco3)n2)cc1 (stereo not drawn) | 2 | 2 | 0 | 20046*
CC(NC(=O)CNC(=O)c1sc2ccccc2c1Cl)c1cccnc1 (stereo not drawn) | 2 | -1 | 0 | 5407
Cc1ccc2nccc(C(=O)N3CCCC(Nc4ccc(C)c(C)c4)C3)c2c1 (stereo not drawn) | -5 | -2 | -3 | 5543
CC(=O)Nc1ccc(C(=O)/C=C/c2ccco2)cc1 | -17 | 1 | -6 | 2568
O=[N+]([O-])c1ccc(Cl)c(/C=N/N2CCN(Cc3ccccc3Cl)CC2)c1 | 1 | -1 | -4 | 2546
CC(C)(C)c1nc(CN2CCCCC2)cc(CN2CCCCC2)c1O | 1 | 0 | -6 | 4682
Cc1cccc(NC(=O)/C(C#N)=C\c2cccnc2)c1 | -2 | -2 | 0 | 17179*
CN(C)c1ccc(NC(=O)CN2C(=O)c3ccccc3C2=O)cc1 | 39* | -3 | 5 | 4403
S=C(Nc1cccc(Cl)c1Cl)Nn1cnnc1 | -13 | -1 | -2 | 2080
C=CCOc1nc2c(c(=O)n(C)c(=O)n2C)n1Cc1ccccc1Cl | 7 | 6 | -6 | 20534*
CC(=O)Nc1ccc(C(=O)CSc2nc3ccccc3n2CC(=O)N2CCCC2)cc1 | -4 | 0 | -1 | 16357*
Oc1c(C=C2N=c3ccccc3=N2)sc(=S)n1C1CCCCC1 | 22 | 70* | 33* | 2417
CN(N=Cc1ccccc1)C(=S)Nc1ccccc1 | 4 | 0 | -2 | 3315
Cc1cc(C(=O)Nc2ccon2)c(C)o1 | 6 | 0 | -3 | 4012
SMILES | BoNT F protease | BoNT A protease | Anthrax LF inh2 | Bead autofluor
O=C(c1ccc2c(c1)C(=O)N(Cc1ccco1)C2=O)N1CCOCC1 | -5 | -5 | -1 | 23883*
COc1ccc(Nc2nnc(-c3ccc(N4CCOCC4)c([N+](=O)[O-])c3)c3ccccc23)cc1 | -10 | -9 | -4 | 22975*
Cc1cccc(C(=O)Nc2ccccc2NC(=O)c2cccc(C)c2)c1 | 7 | -3 | 1 | 3471
Cc1cc(C(=O)NCc2ccccc2)c(=O)[nH]c1C | -6 | -4 | -8 | 23927*
O=C1c2[nH]nc(-c3ccccc3O)c2C(c2ccc(F)cc2)N1CC1CCCO1 (stereo not drawn) | -8 | 0 | -6 | 9799
O=C(O)/C=C\C(=O)Nc1ccc(F)c(F)c1F | ? | ? | 0 | 4734
COc1ccccc1NC(=O)N1CCN(c2ccc(F)cc2)CC1 | 4 | 1 | -1 | 4002
CCOC(=O)N1CCC(Nc2c(Nc3cccc(CC)c3)c(=O)c2=O)CC1 | -2 | 2 | -12 | 18932*
COCCCNC(=S)NNC(=O)c1ccc2c(c1)OCO2 | -9 | 0 | 1 | 3606
COCCNC(=O)C1CCCN(C(=O)c2cc(-c3cccs3)oc2C)CC1 (stereo not drawn) | -6 | 0 | 1 | 3965
CCNC(=O)C1(C)CCN(Cc2csc(-c3ccccc3)n2)C1 (stereo not drawn) | 2 | 0 | -5 | 2978
Oc1cc2c(cc1CN1CCN(c3ccccc3)CC1)CCC2 | -42 | -3 | -11 | 3386
O=C(CCn1nnc2ccccc2c1=O)NCC1CCC(C(=O)O)CC1 (stereo not drawn) | -1 | -3 | -3 | 24413*
NC(=S)c1cc2cc(Cl)ccc2oc1=O | 2 | -1 | -4 | 5984
Cc1nn(C)cc1/C=N/n1nnnc1N | 6 | 6 | -11 | 17300*
O=[N+]([O-])c1ccc(Cl)c(/C=N/N2CCN(Cc3ccc(Cl)cc3)CC2)c1 | 4 | ? | -8 | 18114*
C[C@H](CO)N1C[C@H](C)[C@@H](CN(C)S(=O)(=O)c2ccc(C#N)cc2)OCc2cn(nn2)CCCC1=O | 0 | 0 | -6 | 3784
O=C(NCc1ccccc1F)Nc1nnc([C@H]2C[C@H](O)[C@@H](CO)O2)s1 | -5 | 0 | 0 | 3676
COc1cc(C2NC(=S)NC(C)=C2C(=O)Nc2cc(C)cc(C)c2)ccc1O (stereo not drawn) | -6 | 1 | -10 | 4334
COc1ccc(S(=O)(=O)NCCCCCC(=O)NCCCN2CCOCC2)cc1 | 2 | 3 | -2 | 20933*
COc1ccc(OC)c2c(C)cc(N3CCCN(C)CC3)nc12 | -7 | -5 | -1 | 21960*
C=CCn1c(SCC(=O)O)nc2sc(CC)cc2c1=O | 3 | 0 | -8 | 4544
CCCCNC(=O)c1cc(C)nc2ccccc12 | 0 | 1 | -2 | 4239
COc1ccccc1NC(=O)CSc1nc2c(oc3ccccc32)c(=O)n1C | 0 | 1 | 0 | 5668
Cc1cccc(C)c1-n1nnnc1C(c1ccnc2ccccc12)N(C)Cc1ccccc1 (stereo not drawn) | 0 | 0 | -6 | 5724
SMILES | BoNT F protease | BoNT A protease | Anthrax LF inh2 | Bead autofluor
Cc1cc(C)n(-c2nc3ccccc3nc2N2CCCC2)n1 | 4 | 3 | 1 | 19617*
O=C(COc1ccc(Cl)cc1Cl)NCc1ccncc1 | 0 | 1 | 0 | 19178*
COc1ccc(Br)cc1C(=O)Nc1ccccc1-c1ccccc1 | -15 | -15 | -3 | 28074*
Cc1ccc(NC(=O)c2cc(NC(=O)C3CC=CCC3C(=O)O)ccc2N2CCOCC2)cc1 (stereo not drawn) | -4 | 0 | 7 | 3202
CCC(NC(=O)OC(C)(C)C)C(=O)Oc1ccc2c3c(c(=O)oc2c1)CCC3 (stereo not drawn) | -4 | -1 | -5 | 17288*
O=C1CCC(C(=O)N2CCCC(Nc3ccc(F)cc3)C2)=NN1 (stereo not drawn) | 4 | -1 | 2 | 4514
CCOc1cc(C2C(C(=O)N3CCCCC3)=C(C)NC3=C2C(=O)CCC3)cc(Br)c1O (stereo not drawn) | -5 | -3 | -1 | 24537*
c1ccc(COc2cccc(CN3CCN(c4ccccn4)CC3)c2)cc1 | -3 | 0 | -2 | 20483*
CSCCC(NC(=O)c1ccccc1)C(=O)NC1CC1 (stereo not drawn) | -6 | ? | -2 | 23748*
O=C1CCC2c3ccc4ccccc4c3CCN12 (stereo not drawn) | -4 | -2 | 3 | 20473*
